Source: PubChem
DRD3 antagonist – antagonists of human D3 dopamine receptor | max response, negative = inhibition, % | AID 652054 | D3R cells, DiscoveRx beta-arrestin luminescence, antagonist mode; hits give low values | actives 2.5% (n = 360,000); in the data active = max response below about -50%; inconclusive = no clear call, values can overlap the other calls; also: % is scaled to controls: 0 for no effect and ±100 for the full control effect
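Cells expressing the human receptor were seeded at 1500 cells/well, incubated overnight at 37 degrees C in 5% CO2, then exposed to library compounds with dopamine controls for 90 minutes at 37 degrees C before luminescent detection.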
D1 ag – human D1 receptor agonism; HEK293 T-REx D1 cells, calcium flux, agonist mode; activation, % at 2 µM; actives 1% (n = 360,000); AID 504660; in the data active = activation above about 30%; also: 0% is about no effect
Target sequence (P21728 whole entry, looked up): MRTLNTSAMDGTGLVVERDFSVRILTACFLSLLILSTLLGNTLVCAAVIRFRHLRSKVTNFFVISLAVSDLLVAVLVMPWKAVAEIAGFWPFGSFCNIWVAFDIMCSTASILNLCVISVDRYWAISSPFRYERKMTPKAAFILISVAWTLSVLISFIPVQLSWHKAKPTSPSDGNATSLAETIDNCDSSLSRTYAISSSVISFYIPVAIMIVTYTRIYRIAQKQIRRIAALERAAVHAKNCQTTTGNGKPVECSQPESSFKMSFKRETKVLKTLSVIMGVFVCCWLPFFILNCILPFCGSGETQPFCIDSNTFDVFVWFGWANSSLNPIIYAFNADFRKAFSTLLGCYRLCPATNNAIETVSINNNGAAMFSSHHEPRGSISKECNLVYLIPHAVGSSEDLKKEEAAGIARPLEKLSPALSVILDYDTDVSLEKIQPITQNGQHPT
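Agonism was scored from calcium flux recorded over 180 s (1 read/s) after pintool compound addition, following a 10-cycle baseline. Cells were inducible force-coupled HEK293 TREx D1, plated overnight at 30 C and loaded with no-wash calcium dye.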
D3 ag – activates the human D3 dopamine receptor; D3R DiscoveRx beta-arrestin cells, luminescence, 90 min; max activation, %; actives 0.58% (n = 410,000); AID 652048; in the data active = max activation above about 30%; also: 0% is about no effect
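Agonist-mode cell screen: cells plated at 1500/well and incubated overnight at 37 °C, then exposed to library compounds for 90 min at 37 °C. Detection reagent was added for 30–60 min at room temperature, and luminescence was read.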
D1 antagonist – blocks dopamine activation of the human D1 receptor. actives 3.2% (n = 360,000). HEK293 TREx D1 cells, calcium flux, dopamine EC80; hits give low values. P21728. activity change, negative = inhibition, % at 10 µM; in the data active = activity change below about -30%; also: % is scaled to controls: 0 for no effect and ±100 for the full control effect
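Inducible Hek293 Trex D1 cells (tetracycline, overnight, 30 C). Calcium dye 30–90 min RT. Antagonist mode: EC80 dopamine added after 180 s compound read.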
D1 PAM – enhances dopamine response at the human D1 receptor. P21728. HEK293 TREx D1 cells, calcium flux, dopamine EC20 potentiation. potentiation, % at 10 µM. actives 0.036% (n = 360,000). AID 504651; in the data active = potentiation above about 30%; also: 0% is about no effect
Starred values were filed as active, the others as inactive; u = inconclusive; x = no result given; ! = not active in a repeat. Most compounds without a hit are left out; they make up all but 6.1% or so of the library.

SMILES	DRD3 antagonist	D1 ag	D3 ag	D1 antagonist	D1 PAM
Cc1ccc2[nH]c(CSc3nnc(NC(=O)c4ccccc4F)s3)cc(=O)c2c1	x	0.8	-7.9	-32.0*	-0.2
C[C@@H]1C(=O)O[C@@H]2CC34[C@H]5C[C@@H](C(C)(C)C)C36[C@H](OC(=O)[C@@H]6O)OC4(C(=O)O5)[C@@]12O (stereo partly specified)	36.7	-0.1	15.0	-38.1*	-1.1
CCC(=O)Nc1nc2ccc(NC(=O)COc3ccccc3)cc2s1	11.5	1.8	-12.7	-71.8*	-3.7
Cc1ccc(C)c(N2CCN(CCCNC(=O)Cn3cccc3C(=O)c3ccccc3)CC2)c1	-67.6*	16.8	-15.7	4.0	-4.4
COc1ccc(NC(=O)c2ccco2)cc1NC(=O)c1cccc(C)c1OC	x	2.4	2.8	-30.7*	-6.2
O=C(NC(=S)Nc1ccc(CN2CCOCC2)cc1)c1cc2ccccc2o1	35.0	4.9	2.0	12.1	-6.6
FC(F)(F)c1cccc(NC(=S)NC2CCCC2)c1	20.7	20.7	1.6	-35.5*	-4.8
O=C(CCCCn1c(=O)c2ccccc2n(Cc2ccccc2)c1=O)NC1CCN(Cc2ccccc2)CC1	-57.6*	5.5	-19.6	1.7	-9.7
NC(=O)CSc1nc2c(sc(=S)n2-c2ccccc2)c(=O)[nH]1	7.7	0.1	8.2	-38.2*	-0.5
Cc1nc(N2CCCC2)ncc1C(=O)Nc1ccc(F)cc1F	x	-1.3	4.1	-3.7	0.5
CCCn1c(CCC(=O)Nc2cc(Cl)c(OC)cc2OC)nc2cccnc21	x	-0.1	4.8	-2.3	-0.6
Fc1ccccc1-n1ncc2c1ncn1nc(Cc3ccccc3)nc21	x	-0.4	1.1	6.8	-0.1
CN1CCN(CC#CCC(O)(c2ccccc2)c2ccccc2)CC1	-22.5	3.3	-29.8	-1.7	1.9
COC(=O)c1ccc(OCC2c3cc(OC)c(OC)cc3CCN2C(=O)c2cccc(C)c2)cc1 (stereo unspecified)	x	3.5	1.1	-32.7*	-1.9
COc1cc(NC(=O)c2cccs2)c(OC)cc1NC(=O)Nc1ccc(F)cc1	3.8	1.8	-3.6	-45.0*	-9.9
COc1cccc(CNC(=O)C2CCCN(c3nn4cc(-c5ccc(C)cc5)nc4s3)C2)c1 (stereo unspecified)	x	0.6	5.8	-12.4	-3.6
O=C(Nc1ccc(Cl)c(Cl)c1)N(Cc1c[nH]c2ccccc12)C1CCCCC1	x	1.5	-4.0	19.3	5.2
CCc1ccc(N/C(SCc2ccccc2C)=C(/C#N)C(=O)NCc2ccco2)cc1	12.0	30.0*	-4.2	-30.3*	-4.2
CCN1CCN(c2c(/C=C3\SC(=S)N(Cc4ccco4)C3=O)c(C)c(C#N)c(=O)n2C)CC1	-19.8	234.9*	-4.0	-4.2	-5.5
CCCc1cc(=O)[nH]c(SCC(=O)Nc2nc3ccc(OCC)cc3s2)n1	35.4	0.9	3.3	3.9	5.8
O=C(NCCc1ccc(Cl)cc1)c1cc(-c2ccc(Cl)cc2)n[nH]1	x	-0.4	2.3	5.5	2.3
C/C(=N/NC(=O)c1ccccn1)c1ccncc1	-17.1	0.4	-16.2	15.7	0.2
Cc1ccc(CSCCC(=O)NCc2ccc(F)cc2Cl)cc1	x	2.3	-18.6	0.2	-1.9
COc1ccc(CN2CCC(C(=O)c3ccc(F)cc3)CC2)cc1	-119.9*	2.9	-21.1	-45.6*	-18.9
Cc1nnc(SCC(=O)N2CCN(S(=O)(=O)c3ccccc3)CC2)s1	-3.8	1.1	-4.5	-39.3*	-3.8
SMILES	DRD3 antagonist	D1 ag	D3 ag	D1 antagonist	D1 PAM
CC(=O)N(/N=C1\Sc2ccccc2C1=O)c1ccccc1	-58.6*	5.2	-2.5	-43.9*	-6.7
Cc1ccc(NC(=O)C2CCN(S(=O)(=O)c3ccc4c(c3)NC(=O)C(C)S4)CC2)cc1C (stereo unspecified)	19.8	7.3	0.4	-26.6	7.4
O=C(c1cn(-c2ccccc2)nc1-c1cccs1)N1CCN(c2ccccc2)CC1	22.7	5.3	30.5*	10.2	-2.6
Cc1ccc(OCCCCn2c(CO)nc3ccccc32)cc1	-8.3	14.5	3.6	-37.3*	-8.1
Cc1cc(-c2ccc(C)c(S(=O)(=O)Nc3cccc(C)n3)c2)on1	x	0.4	8.7	-44.2*	1.8
Cc1ccc2nc(-c3ccc(NC(=O)COc4ccc(Cl)c(C)c4)cc3)sc2c1	x	0.9	61.0*	16.3	-0.1
CCN(c1ccccc1)S(=O)(=O)c1ccc(Cl)c(NC(=O)COC(=O)C2CC2C)c1 (stereo unspecified)	15.9	7.2	-0.7	-31.1*	-3.0
Cc1nnc(SCc2cc(=O)n3c(C)cccc3n2)s1	x	0.4	-3.3	-28.2	4.0
Cc1ccnc(NS(=O)(=O)c2cc(-c3cc(C)no3)ccc2C)c1	x	0.5	11.5	15.9	-4.7
CCc1ccccc1NC(=O)Cn1c(=O)nc(-c2ccccc2)c2ccccc21	x	-0.2	-1.5	-1.2	0.1
Cc1ccc(C)c(NC(=O)C2CCCN(S(=O)(=O)c3cccc4nsnc34)C2)c1 (stereo unspecified)	x	-0.9	-4.8	-1.4	0.8
Cc1ccc(C(=O)Nc2c(-c3ccc(Cl)cc3)[nH][nH]c2=O)cc1	-69.9*	x	-11.5	x	x
COc1ccc(Nc2cc(C)nc3ccccc23)cc1	9.0	1.7	-6.1	1.2	-2.6
Cc1ccc(NC(=O)Nc2ccon2)cc1Cl	-0.6	5.3	0.6	-30.8*	-11.5
CCOc1ccc2nc(NC(=O)c3ccccn3)sc2c1	-63.4*	4.7	-23.0	-5.0	-5.4
CC(C)NC(=O)CSc1nc2ccccc2c(=O)n1Cc1ccc(C(=O)NC(C)C)cc1	x	0.6	-7.1	4.0	1.0
Cc1ccc(N/C(N)=N/c2nc(C)cc(C)n2)cc1	1.7	15.6	2.9	-74.3*	-20.1
Cc1ccc(N2CC(NC(=O)c3cccs3)CC2=O)cc1C (stereo unspecified)	x	-0.8	4.3	x	1.7
Cc1ccc(C(=O)N/N=C/c2cccc(OC(=O)/C=C/c3ccco3)c2)cn1	-11.4	0.3	-6.0	-16.6	-6.3
Cc1ccc(N2CCN(CC(O)COC3CCCCC3)CC2)cc1 (stereo unspecified)	-89.6*	2.7	-13.0	-8.6	-2.5
COc1ccc(CNCCCSc2nnnn2C)c(OC)c1	x	1.9	-12.4	-10.7	8.6
